Experimental data taken from PubChem BioAssay AID1159580 (chemical genetic matrix, 2015).
The campaign covered roughly 5,500 compounds. About 2,000 (36%) were called active. Inconclusive results (about 18%) are left out. No stated cut-off is given here; in the data, active means normalized growth mostly below about 0.91 (no sharp cut-off); inconclusive means no clear call, values can overlap the other calls; inactive means mostly above about 0.92. This is one part of the list.

Test: chemical genetic growth profiling, strain panel (AID 1159580);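 further: tested at 20 µM; growth read once vehicle control cultures reached saturation at 30 °C; 1 = growth at the plate median or of vehicle wells; lower values mean less growth of the strain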
Conditions: S. cerevisiae deletion strains, growth OD
[1] = locus YBL105C, strain PKC1, active compounds read low
[2] = locus YBR135W, strain CKS1, active compounds read low
[3] = locus YBR136W, strain MEC1, active compounds read low
[4] = locus YBR160W, strain CDC28, active compounds read low
[5] = locus YDL017W, strain CDC7, active compounds read low
[6] = locus YDL028C, strain MPS1, active compounds read low
[7] = locus YDL108W, strain KIN28, active compounds read low
[8] = locus YDL214C, strain PRR2, active compounds read low
[9] = locus YDR052C, strain DBF4, active compounds read low
[10] = locus YDR226W, strain ADK1, active compounds read low
[11] = locus YDR477W, strain SNF1, active compounds read low
[12] = locus YER123W, strain YCK3, active compounds read low
[13] = locus YER133W, strain GLC7, active compounds read low
[14] = locus YFR003C, strain YPI1, active compounds read low
[15] = locus YFR019W, strain FAB1, active compounds read low
[16] = locus YFR028C, strain CDC14, active compounds read low
[17] = locus YGR040W, strain KSS1, active compounds read low
[18] = locus YGR052W, strain FMP48, active compounds read low
[19] = locus YGR092W, strain DBF2, active compounds read low
[20] = locus YHR030C, strain SLT2, active compounds read low
[21] = locus YHR079C, strain IRE1, active compounds read low
[22] = locus YHR082C, strain KSP1, active compounds read low
[23] = locus YHR205W, strain SCH9, active compounds read low
[24] = locus YIL147C, strain SLN1, active compounds read low
[25] = locus YJL095W, strain BCK1, active compounds read low
[26] = locus YJL128C, strain PBS2, active compounds read low
[27] = locus YJL157C, strain FAR1, active compounds read low
[28] = locus YJR016C, strain ILV3, active compounds read low
[29] = locus YJR066W, strain TOR1 (second series), active compounds read low
[30] = locus YJR066W, strain TOR1, active compounds read low
[31] = locus YKL048C, strain ELM1, active compounds read low
[32] = locus YKL067W, strain YNK1, active compounds read low
[33] = locus YKL101W, strain HSL1, active compounds read low
[34] = locus YKL203C, strain TOR2, active compounds read low
[35] = locus YLR113W, strain HOG1, active compounds read low
[36] = locus YLR133W, strain CKI1, active compounds read low
[37] = locus YLR403W, strain SFP1, active compounds read low
[38] = locus YML070W, strain DAK1, active compounds read low
[39] = locus YMR205C, strain PFK2 (second series), active compounds read low
[40] = locus YNL006W, strain LST8, active compounds read low
[41] = locus YNL020C, strain ARK1, active compounds read low
[42] = locus YNL183C, strain NPR1, active compounds read low
[43] = locus YNL207W, strain RIO2, active compounds read low
[44] = locus YNL307C, strain MCK1 (second series), active compounds read low
[45] = locus YOL136C, strain PFK27, active compounds read low
[46] = locus YOR061W, strain CKA2, active compounds read low
[47] = locus YOR119C, strain RIO1, active compounds read low
[48] = locus YOR231W, strain MKK1, active compounds read low
[49] = locus YPL031C, strain PHO85, active compounds read low
[50] = locus YPL153C, strain RAD53, active compounds read low
[51] = locus YPL204W, strain HRR25, active compounds read low
[52] = locus YPL209C, strain IPL1, active compounds read low
[53] = locus YPL256C, strain CLN2, active compounds read low
[54] = locus YPR106W, strain ISR1, active compounds read low
[55] = locus YPR111W, strain DBF20, active compounds read low
[56] = strain NNK1, active compounds read low

Measured: normalized growth

COCc1nc2c([nH]1)c(=O)n(C)c(=O)n2CC(C)C
inactive: locus YAL040C, strain CLN3, active compounds read low 0.991 | locus YCL061C, strain MRC1 (second series), active compounds read low 1 | locus YDR150W, strain NUM1, active compounds read low 1 | locus YDR363W, strain ESC2, active compounds read low 0.997 | locus YER002W, strain NOP16, active compounds read low 1.02 | locus YGR078C, strain PAC10, active compounds read low 1.01 | locus YGR229C, strain SMI1, active compounds read low 0.993 | locus YJR075W, strain HOC1, active compounds read low 0.994 | locus YNL153C, strain GIM3, active compounds read low 1.01 | locus YNL175C, strain NOP13, active compounds read low 0.999 | locus YNL197C, strain WHI3, active compounds read low 1.01 | locus YNL224C, strain SQS1, active compounds read low 1 | locus YOR083W, strain WHI5 (second series), active compounds read low 1.01 | locus YPL241C, strain CIN2, active compounds read low 1.01

Cc1ccc(Sc2c(Sc3ccc(C)cc3)c(=O)c2=O)cc1
inactive: locus YAR019C, strain CDC15, active compounds read low 0.898 | [1] 0.982 | [2] 0.961 | [3] 0.968 | [4] 0.958 | [5] 0.971 | [6] 0.961 | locus YDL101C, strain DUN1, active compounds read low 0.915 | [7] 0.964 | locus YDL132W, strain cdc53, active compounds read low 0.936 | [9] 0.974 | [10] 0.968 | locus YFL009W, strain cdc4, active compounds read low 0.946 | [14] 0.969 | [16] 0.958 | [24] 0.964 | [26] 0.949 | [28] 0.976 | locus YKL193C, strain SDS22, active compounds read low 0.948 | locus YMR001C, strain CDC5, active compounds read low 0.952 | locus YMR277W, strain FCP1, active compounds read low 0.882 | [40] 0.949 | locus YNL161W, strain CBK1, active compounds read low 0.966 | [43] 0.973 | locus YOR329C, strain SCD5, active compounds read low 0.978 | [52] 0.965 | locus YPR025C, strain CCL1, active compounds read low 0.957 | [54] 0.967 | [55] 0.952 | [56] 0.963 | strain TSCII, active compounds read low 0.914
active: [8] 0.184 | [11] 0.226 | [12] 0.14 | [13] 0.237 | [15] 0.128 | [17] 0.285 | [18] 0.228 | [19] 0.427 | [20] 0.132 | [21] 0.171 | [22] 0.155 | [23] 0.0561 | [25] 0.172 | [27] 0.168 | [29] 0.135 | [30] 0.129 | [31] 0.599 | [32] 0.287 | [33] 0.447 | [34] 0.551 | [35] 0.186 | [36] 0.267 | [37] 0.161 | [38] 0.135 | [39] 0.486 | [41] 0.319 | [42] 0.173 | [44] 0.267 | [45] 0.118 | [46] 0.427 | [47] 0.636 | [48] 0.224 | [49] 0.144 | [50] 0.178 | [51] 0.197 | [53] 0.172

O=c1c(Sc2ccc(Cl)cc2)c(Sc2ccc(Cl)cc2)c1=O
active: [8] 0.104 | [11] 0.136 | [12] 0.0987 | [13] 0.108 | [15] 0.091 | [17] 0.158 | [18] 0.135 | [19] 0.386 | [20] 0.128 | [21] 0.113 | [22] 0.128 | [23] 0.121 | [25] 0.128 | [27] 0.0972 | [29] 0.0937 | [30] 0.124 | [31] 0.6 | [32] 0.115 | [33] 0.39 | [34] 0.432 | [35] 0.175 | [36] 0.147 | [37] 0.154 | [38] 0.0995 | [39] 0.241 | [40] 0.45 | [41] 0.196 | [42] 0.114 | [44] 0.261 | [45] 0.0906 | [46] 0.266 | [47] 0.485 | [48] 0.142 | [49] 0.103 | [50] 0.104 | [51] 0.109 | [53] 0.154
inactive: [1] 0.984 | [2] 0.961 | [3] 0.978 | [4] 0.973 | [5] 0.985 | [6] 0.973 | [7] 0.967 | [9] 0.977 | [10] 0.971 | [14] 0.979 | [16] 0.968 | [24] 0.971 | [26] 0.971 | [28] 0.974 | [43] 0.973 | [52] 0.985 | [54] 0.978 | [55] 0.962 | [56] 0.98
